Test results from PubChem BioAssay (NCATS).
Inconclusive results are not listed. Active and inactive are the calls of the source. Unless noted, calls come from the whole dose curve; as a rule, active = well fitted curve in the direction sought with a large enough effect; inconclusive = small, poorly fitted or top-dose-only effect, or another doubt; inactive = no such curve, though single readings can be large; an effect the other way counts as inactive or inconclusive.

What was measured:
[1] = target: Cytochrome P450 1A2 (Homo sapiens) (UniProt P05177); test: p450-cyp1a2 (AID 410; calls by dose curve; note: potency is the fitted concentration of half-maximal effect;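 for activity change, negative = inhibition: -100% = full effect of reference inhibitor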)
Summary of the method: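 20nM CYP1A2 with 100uM Luciferin-ME (at Km) in 100mM KPO4; compound preincubated 10 min, NADPH regeneration added, 60 min at room temperature. Luciferin quantified by luminescence after detection reagent; normalized to 57 uM furafylline.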

[2] = target: Glucocorticoid receptor (Homo sapiens) (UniProt P04150); test: GR-GFP Redistribution (AID 450;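 active = compounds whose dose series gives a full or clear partial fitted curve of increased nuclear translocation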; note: potency is the fitted concentration of half-maximal effect); conditions: U2OS GR-GFP nuclear translocation, laser cytometry, 2 h
[3] = target: Glucocorticoid receptor (Homo sapiens) (UniProt P04150); test: GR-EFC Redistribution (AID 451; calls by dose curve; note: potency is the fitted concentration of half-maximal effect); conditions: CHO-K1 GR-EFC translocation, beta-gal luminescence, 2 h
Summary of the method: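 CHO-K1 cells expressing nuclear EA and GR-ED fragments of b-gal; compounds titrated up to 46 uM final, 2 h at 37 C. GR nuclear translocation read as complemented b-gal luminescence after 1 h RT detection.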

[4] = target: 3',5'-cyclic-AMP phosphodiesterase 4B (Homo sapiens) (UniProt Q07343); test: qHTS Assay for Inhibitors of PDE-IV (AID 607; active = well fitted activation curve with a large enough effect in the main read-out, with a control signal flat, not every such curve was filed as active; note: % of control where 0% means no effect)
Summary of the method: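 Live HEK293 cells with a modified cyclic nucleotide-gated (CNG) channel report intracellular cAMP via membrane-potential dye fluorescence (ex 535/em 590 nm). Endogenous PDE-IV was targeted. Compounds were tested at up to 22.9 uM final; RO 20-1724 100 uM served as control.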

[5] = qHTS Assay for Lipid Storage Modulators (AID 1519; calls by dose curve; for activity change, negative = inhibition: % is set by controls: 0 for no effect and ±100 for the full control effect); conditions: Drosophila S3 cells, BODIPY lipid droplet/cell ratio, laser cytometry, cells loaded with oleic acid; for activity change, negative = inhibition: at 57.5 µM (top of the series)
Summary of the method: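 Cells seeded at 5,000 per well were treated with compounds over a concentration series and loaded with oleic acid (400 uM, as added). Lipid droplet fluorescence (488 nm excitation, 500-530 nm channel) was read by laser-scanning cytometry and normalized to 20 uM Triacsin C.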

[6] = target: DNA dC->dU-editing enzyme APOBEC-3G (Homo sapiens) (UniProt Q9HC16); test: qHTS for inhibitors of Vif-A3G interactions: Validation (AID 588379); note: 0% is about no effect
Summary of the method: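 HeLa cells stably expressing Vif and A3G-eYFP, 700 cells/well, incubated overnight at 37 deg C, then exposed to compound overnight at 37 deg C. Inhibition of Vif-mediated degradation read as increased yellow fluorescence (Ex 488/Em 500-530) by laser-scanning cytometry.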

[7] = system: Zika virus NS2B-NS3 protease; test: Primary screen GU AMC qHTS for Zika virus inhibitors (AID 1347154);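 note: 0% = no-inhibitor control and -100% = no-enzyme control; nearly all actives have a fitted effect of over 70% in size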
Summary of the method: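 Unlinked Zika NS2B hydrophilic domain–NS3 protease complex at 25 nM in 10 mM Tris-HCl pH 8.0, 0.01% Tween 20, with an AMC peptide substrate. Fluorescence change (340/450 nm) over 15 min at room temperature, normalized to controls, fitted to 4-parameter Hill.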

[8] = target: Mitogen-activated protein kinase 10 (Mus musculus) (UniProt Q61831); test: JNK3 AlphaScreen Assay (AID 530; active = well fitted curve in either direction with a large enough effect, not every such curve was filed as active;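 note: kinase came from lysate of stimulated human HepG2 cells; signal reports phosphorylation of biotinylated GST-cJun 1-79 at Ser73 with 10 µM ATP; % is set by controls: 0 for no effect and ±100 for the full control effect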)
Summary of the method: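 Pre-activated (IL-1β/TNFα) JNK3 in HepG2 lysates phosphorylates biotin-GST-cJun(1-79), 10 uM ATP; anti-phospho-cJun(Ser73) AlphaScreen read at room temperature, pH 7.6 Tris buffer. Compounds pre-incubated 15 min as titrations.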

[9] = target: Cytochrome P450 2C19 (Homo sapiens) (UniProt P33261); test: qHTS Assay for Inhibitors and Substrates of Cytochrome P450 2C19 (AID 899); note: % is set by controls: 0 for no effect and ±100 for the full control effect; nearly all actives have a fitted effect of over 60% in size
Summary of the method: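 Luminescent read-out of luciferin formed from Luciferin-H EGE (10uM, equal to KM). Enzyme 5nM in 50mM KPO4; compound added, 10 min at 37C, then NADPH regenerating system for 60 min at 37C. Full inhibition defined by 57uM ketoconazole.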

[10] = target: Ubiquitin carboxyl-terminal hydrolase 1 (Homo sapiens) (UniProt O94782); test: Inhibitors of USP1/UAF1: Pilot qHTS (AID 504865);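 note: rhodamine fluorescence freed from ubiquitin-rhodamine substrate followed over time; top concentration of the series differs between compounds; % is set by controls: 0 for no effect and ±100 for the full control effect; nearly all actives have a fitted effect of over 35% in size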
Summary of the method: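 Enzyme-free wells gave the negative control, while test wells held 1nM USP1/UAF1 preincubated with compound for 15 min at room temperature. Ub-Rho at 150nM final started the reaction, and fluorescence at 480/540 nm was recorded kinetically.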

[11] = Confirmation and Secondary Assay for Modulators of Hemoglobin Beta Chain Splicing at IVS2 654 locus (AID 910);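 note: HeLa cells stably carrying EGFP split by mutant beta-globin IVS2-654 intron; % of control where 0% means no effect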
Summary of the method: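 HeLa cells stably expressing EGFP interrupted by β-globin IVS2-654 intron, seeded overnight in Opti-MEM/2% FCS, then treated 2 days at 37 °C. Restored splicing read as total peak GFP intensity per well by laser scanning cytometry (488 nm excitation, 500–520 nm emission); 500 nM antisense PNA as control.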

[12] = Confirmation and Secondary Assay for Modulators of Hemoglobin Beta Chain Splicing at IVS2 705 locus (AID 930);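 note: HeLa cells stably expressing the EGFP-705 splicing reporter; GFP fluorescence per well restored by corrected splicing of the IVS2-705 intron in EGFP; % of control where 0% means no effect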
Summary of the method: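 Stable HeLa line with EGFP disrupted by mutant beta-globin intron 2 (705). Overnight attachment, then 2 days of compound at 37C, 5% CO2. Signal: peak GFP intensity summed over objects 5-250 µm.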

[13] = target: Cytochrome P450 2D6 (Homo sapiens) (UniProt P10635); test: Cytochrome P450 family 2 subfamily D member 6 (CYP2D6) small molecule antagonists: luciferase biochemical (cell-free) qHTS assay (AID 1645840; active = well fitted curve in the direction sought with a large enough effect in the repeat runs; an effect the other way counts as inactive or inconclusive; note: % is set by controls: 0 for no effect and ±100 for the full control effect; nearly all actives have a fitted effect of over 55% in size)
Summary of the method: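 P450-Glo luminescent screen: recombinant CYP2D6 enzyme–proluciferin substrate mix preincubated with compound 10 min at room temperature, then NADPH regeneration added for 1 h at room temperature. Detection reagent added for 20 min; luciferin light read as relative luminescence units.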

[14] = target: Cytochrome P450 3A4 (Homo sapiens) (UniProt P08684); test: Cytochrome P450 family 3 subfamily A member 4 (CYP3A4) small molecule antagonists: luciferase qHTS assay (AID 1645841; active = well fitted curve in the direction sought with a large enough effect in the repeat runs; an effect the other way counts as inactive or inconclusive; note: nearly all actives have a fitted effect of over 45% in size)
Summary of the method: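 P450-Glo CYP3A4 enzyme with proluciferin substrate preincubated 10 min with compound at room temperature, then NADPH regeneration 1 h. Luciferin detection reagent added for 20 min; luminescence recorded. Ketoconazole positive control.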

[15] = NCATS anti-infectives library activity on HEK293 viability as a counter-qHTS vs the C. elegans viability qHTS (AID 1745854);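 note: HEK293 cells exposed to compounds for 24 hr before the viability read; % is set by controls: 0 for no effect and ±100 for the full control effect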
Summary of the method: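 HEK293 cells (1,500/well) exposed 24 hr at 37C to 1:5 titrations, up to 41.7 uM final; counter-screen to a C. elegans viability qHTS. Viability by CellTiter-Glo luminescence after 10 min at room temperature; digitonin as control.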

[16] = target: Cytochrome P450 2C9 (Homo sapiens) (UniProt P11712); test: qHTS Assay for Inhibitors and Substrates of Cytochrome P450 2C9 (AID 883); note: % is set by controls: 0 for no effect and ±100 for the full control effect; nearly all actives have a fitted effect of over 60% in size
Summary of the method: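 10nM CYP2C9 + 100uM Luciferin-H (=KM), 25mM KPO4; cpd 10 min 37C; NADPH regen, 60 min 37C; stop/detect with P450 Glo-Buffer 20 min; luminescence. Norm. to 57uM sulphaphenazole as full inhibition.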

[17] = target: Cytochrome P450 2D6 (Homo sapiens) (UniProt P10635); test: qHTS Assay for Inhibitors and Substrates of Cytochrome P450 2D6 (AID 891); note: potency is the fitted concentration of half-maximal effect; nearly all actives have a fitted effect of over 60% in size
Summary of the method: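 Human CYP2D6 (5 nM) with 30 uM Luciferin-ME EGE (at Km) in 100 mM KPO4, compound preincubated 10 min, then NADPH regeneration system for 60 min at room temperature. Luciferin read by luminescence; normalized to 1.43 uM quinidine.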

[18] = measured here: cell count channel max response
[19] = measured here: lipid channel max response

Chain of DNA dC->dU-editing enzyme APOBEC-3G (Homo sapiens) (Q9HC16 whole entry, looked up): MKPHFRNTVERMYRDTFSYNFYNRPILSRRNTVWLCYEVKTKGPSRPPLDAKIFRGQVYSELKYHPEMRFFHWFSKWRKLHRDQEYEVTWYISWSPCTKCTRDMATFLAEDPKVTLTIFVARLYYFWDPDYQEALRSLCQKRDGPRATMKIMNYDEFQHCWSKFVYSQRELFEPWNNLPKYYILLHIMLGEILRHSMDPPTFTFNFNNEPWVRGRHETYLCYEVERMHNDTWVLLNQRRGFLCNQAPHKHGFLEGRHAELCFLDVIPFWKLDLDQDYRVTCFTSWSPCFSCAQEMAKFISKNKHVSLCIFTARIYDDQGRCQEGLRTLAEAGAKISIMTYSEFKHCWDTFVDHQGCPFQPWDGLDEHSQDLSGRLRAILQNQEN
Chain of Cytochrome P450 1A2 (Homo sapiens) (P05177 whole entry, looked up): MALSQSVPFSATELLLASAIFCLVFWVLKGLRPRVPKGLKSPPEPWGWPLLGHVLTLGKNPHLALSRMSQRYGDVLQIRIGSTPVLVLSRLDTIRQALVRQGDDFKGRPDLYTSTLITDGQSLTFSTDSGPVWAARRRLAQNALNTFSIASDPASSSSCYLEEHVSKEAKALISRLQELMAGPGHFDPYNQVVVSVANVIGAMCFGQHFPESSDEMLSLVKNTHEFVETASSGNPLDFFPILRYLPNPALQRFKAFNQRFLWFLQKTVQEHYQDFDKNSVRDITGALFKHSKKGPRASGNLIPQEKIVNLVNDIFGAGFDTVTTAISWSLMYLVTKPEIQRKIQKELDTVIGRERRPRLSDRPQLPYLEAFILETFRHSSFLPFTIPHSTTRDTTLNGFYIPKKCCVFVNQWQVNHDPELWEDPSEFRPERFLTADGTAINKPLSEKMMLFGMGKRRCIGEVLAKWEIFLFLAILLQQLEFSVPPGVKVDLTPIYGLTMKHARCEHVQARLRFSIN
Chain of 3',5'-cyclic-AMP phosphodiesterase 4B (Homo sapiens) (Q07343 whole entry, looked up): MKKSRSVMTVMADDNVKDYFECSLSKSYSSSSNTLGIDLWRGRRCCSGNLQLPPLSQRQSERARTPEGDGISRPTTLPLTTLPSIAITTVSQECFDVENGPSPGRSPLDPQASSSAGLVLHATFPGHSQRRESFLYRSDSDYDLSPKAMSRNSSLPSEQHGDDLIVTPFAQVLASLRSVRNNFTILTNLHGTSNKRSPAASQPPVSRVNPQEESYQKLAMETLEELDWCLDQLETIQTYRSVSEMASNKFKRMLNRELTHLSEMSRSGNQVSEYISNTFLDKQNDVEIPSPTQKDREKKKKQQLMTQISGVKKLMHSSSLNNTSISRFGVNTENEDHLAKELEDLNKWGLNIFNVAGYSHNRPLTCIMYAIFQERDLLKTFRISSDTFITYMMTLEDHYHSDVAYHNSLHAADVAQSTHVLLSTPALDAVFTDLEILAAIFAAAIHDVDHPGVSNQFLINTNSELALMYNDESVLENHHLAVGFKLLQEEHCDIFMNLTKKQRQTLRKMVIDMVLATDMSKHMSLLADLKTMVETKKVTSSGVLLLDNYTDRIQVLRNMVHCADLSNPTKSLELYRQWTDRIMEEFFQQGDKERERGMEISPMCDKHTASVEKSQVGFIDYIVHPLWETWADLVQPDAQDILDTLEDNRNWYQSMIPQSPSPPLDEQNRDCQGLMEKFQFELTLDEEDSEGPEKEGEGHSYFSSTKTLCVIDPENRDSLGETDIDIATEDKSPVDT
Chain of Cytochrome P450 2C19 (Homo sapiens) (P33261 whole entry, looked up): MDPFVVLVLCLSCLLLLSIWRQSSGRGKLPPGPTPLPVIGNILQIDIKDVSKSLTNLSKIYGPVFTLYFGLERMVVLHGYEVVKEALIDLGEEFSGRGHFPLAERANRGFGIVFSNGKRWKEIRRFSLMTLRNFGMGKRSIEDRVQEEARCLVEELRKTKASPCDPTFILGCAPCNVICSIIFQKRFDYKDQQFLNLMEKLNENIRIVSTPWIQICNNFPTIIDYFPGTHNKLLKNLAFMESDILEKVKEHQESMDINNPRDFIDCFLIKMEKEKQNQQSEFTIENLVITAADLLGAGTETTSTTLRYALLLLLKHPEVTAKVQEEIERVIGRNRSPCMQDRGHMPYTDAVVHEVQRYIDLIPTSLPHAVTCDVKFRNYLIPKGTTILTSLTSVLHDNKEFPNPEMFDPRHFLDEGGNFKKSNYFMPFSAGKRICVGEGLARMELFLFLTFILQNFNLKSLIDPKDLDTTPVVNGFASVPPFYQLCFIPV
Chain of Glucocorticoid receptor (Homo sapiens) (P04150 whole entry, looked up, the tested form may be a part): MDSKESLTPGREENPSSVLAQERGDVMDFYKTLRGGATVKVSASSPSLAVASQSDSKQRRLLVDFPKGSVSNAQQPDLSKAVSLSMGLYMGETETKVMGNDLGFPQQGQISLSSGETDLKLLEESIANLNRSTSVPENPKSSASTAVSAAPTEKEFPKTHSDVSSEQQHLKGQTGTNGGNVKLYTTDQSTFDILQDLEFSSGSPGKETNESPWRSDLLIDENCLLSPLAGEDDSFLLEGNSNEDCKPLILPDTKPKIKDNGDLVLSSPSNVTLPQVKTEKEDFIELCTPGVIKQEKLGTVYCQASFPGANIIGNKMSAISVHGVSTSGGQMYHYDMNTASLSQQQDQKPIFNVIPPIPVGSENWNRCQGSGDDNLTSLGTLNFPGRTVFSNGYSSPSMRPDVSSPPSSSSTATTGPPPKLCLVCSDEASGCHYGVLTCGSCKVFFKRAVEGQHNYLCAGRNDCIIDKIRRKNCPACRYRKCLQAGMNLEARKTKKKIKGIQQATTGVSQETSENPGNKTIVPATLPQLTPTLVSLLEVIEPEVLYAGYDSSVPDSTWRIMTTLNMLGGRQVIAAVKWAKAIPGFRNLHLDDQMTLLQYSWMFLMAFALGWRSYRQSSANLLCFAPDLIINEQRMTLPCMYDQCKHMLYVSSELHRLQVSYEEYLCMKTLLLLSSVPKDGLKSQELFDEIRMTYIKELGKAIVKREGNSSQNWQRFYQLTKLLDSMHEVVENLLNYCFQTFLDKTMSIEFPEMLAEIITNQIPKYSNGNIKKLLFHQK
Chain of Ubiquitin carboxyl-terminal hydrolase 1 (Homo sapiens) (O94782 whole entry, looked up): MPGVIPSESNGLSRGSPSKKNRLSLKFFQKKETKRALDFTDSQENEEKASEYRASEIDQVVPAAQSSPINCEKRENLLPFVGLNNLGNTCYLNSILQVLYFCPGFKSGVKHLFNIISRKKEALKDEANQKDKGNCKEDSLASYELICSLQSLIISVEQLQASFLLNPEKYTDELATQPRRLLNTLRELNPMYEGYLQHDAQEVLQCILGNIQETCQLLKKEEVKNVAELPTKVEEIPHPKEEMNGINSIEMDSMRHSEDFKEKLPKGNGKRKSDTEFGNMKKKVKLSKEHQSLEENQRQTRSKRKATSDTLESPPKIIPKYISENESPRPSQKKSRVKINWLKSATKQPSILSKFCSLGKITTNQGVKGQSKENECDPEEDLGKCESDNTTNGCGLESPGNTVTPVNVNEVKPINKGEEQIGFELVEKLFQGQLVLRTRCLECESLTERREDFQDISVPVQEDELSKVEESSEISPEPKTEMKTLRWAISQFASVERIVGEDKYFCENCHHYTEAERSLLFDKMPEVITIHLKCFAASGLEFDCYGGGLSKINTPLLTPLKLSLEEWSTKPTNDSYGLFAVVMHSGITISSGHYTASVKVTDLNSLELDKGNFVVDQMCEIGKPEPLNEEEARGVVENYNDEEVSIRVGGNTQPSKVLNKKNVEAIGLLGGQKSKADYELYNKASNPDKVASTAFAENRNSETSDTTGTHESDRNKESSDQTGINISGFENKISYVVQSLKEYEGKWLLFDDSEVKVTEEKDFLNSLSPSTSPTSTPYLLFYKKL
Chain of Cytochrome P450 2D6 (Homo sapiens) (P10635 whole entry, looked up): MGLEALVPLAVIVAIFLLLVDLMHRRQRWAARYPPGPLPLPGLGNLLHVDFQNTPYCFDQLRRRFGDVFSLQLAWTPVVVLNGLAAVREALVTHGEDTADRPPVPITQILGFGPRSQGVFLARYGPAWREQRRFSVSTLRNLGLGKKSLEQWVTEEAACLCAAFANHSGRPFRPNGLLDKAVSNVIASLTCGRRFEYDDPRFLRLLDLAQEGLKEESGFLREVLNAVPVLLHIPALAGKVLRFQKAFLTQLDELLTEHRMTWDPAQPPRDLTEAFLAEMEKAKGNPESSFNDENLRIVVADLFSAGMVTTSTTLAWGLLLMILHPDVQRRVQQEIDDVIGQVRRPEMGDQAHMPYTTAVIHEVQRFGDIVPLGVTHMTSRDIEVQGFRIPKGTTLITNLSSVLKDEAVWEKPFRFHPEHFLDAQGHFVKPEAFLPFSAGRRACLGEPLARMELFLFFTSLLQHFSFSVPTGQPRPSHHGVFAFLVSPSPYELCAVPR
Chain of Cytochrome P450 2C9 (Homo sapiens) (P11712 whole entry, looked up): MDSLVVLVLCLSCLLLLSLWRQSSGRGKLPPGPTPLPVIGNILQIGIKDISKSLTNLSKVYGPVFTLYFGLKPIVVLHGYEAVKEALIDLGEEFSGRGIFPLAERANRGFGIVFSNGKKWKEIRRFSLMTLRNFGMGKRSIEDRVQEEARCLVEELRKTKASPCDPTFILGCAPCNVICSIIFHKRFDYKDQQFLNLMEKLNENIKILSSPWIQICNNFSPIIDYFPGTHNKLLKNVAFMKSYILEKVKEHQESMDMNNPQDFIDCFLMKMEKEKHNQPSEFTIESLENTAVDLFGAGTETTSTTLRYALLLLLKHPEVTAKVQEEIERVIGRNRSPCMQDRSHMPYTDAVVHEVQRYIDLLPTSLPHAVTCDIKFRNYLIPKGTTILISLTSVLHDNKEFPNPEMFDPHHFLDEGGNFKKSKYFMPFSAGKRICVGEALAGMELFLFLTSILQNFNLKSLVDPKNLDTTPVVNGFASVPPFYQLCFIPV

N#C/C(=C\c1ccc(O)c(O)c1)C(N)=O
active: Potency [1] 39.8 µM
9.4%: max response [5, 19]
26.3%: max response [5, 18]
inactive: Potency [2] > 46 µM | Potency [3] > 46 µM | Potency [4] | activity change, negative = inhibition [5] -11.6% | Potency [6] | Potency [7]

NC(N)=Nc1ccc(Cl)cc1
inactive: Potency [1] | Potency [2] > 46 µM | Potency [3] > 46 µM | Potency [8] | Potency [4] | Potency [9] | activity change, negative = inhibition [5] -3.61% | Potency [10] | Potency [6] | Potency [7]
-4.97%: max response [5, 19]
-0.36%: max response [5, 18]

CCNCCCNCCCNCCCNCC
-26.1%: max response [5, 18]
-12.2%: max response [5, 19]
inactive: Potency [1] | Potency [2] > 46 µM | Potency [3] > 46 µM | Potency [8] | Potency [9] | activity change, negative = inhibition [5] -4.07% | Potency [10] | Potency [6] | Potency [7]

CC(C)c1cccc(O)c(=O)c1
inactive: outcome [11] | outcome [12] | Potency [10] | Potency [7] | Potency [13] | outcome [14] | outcome [15]

Cc1ccccc1N=C(N)Nc1ccccc1C
2.46%: max response [5, 18]
7.24%: max response [5, 19]
inactive: Potency [1] | Potency [3] > 46 µM | Potency [8] | activity change, negative = inhibition [5] 3.82% | Potency [10] | Potency [6] | Potency [7]

N[C@@H](C(=O)O)c1ccc(C(=O)O)cc1
10.8%: max response [5, 18]
inactive: Potency [1] | Potency [2] > 46 µM | Potency [3] > 46 µM | Potency [8] | Potency [4] | activity change, negative = inhibition [5] 5.37% | Potency [10] | Potency [6] | Potency [7]
17.4%: max response [5, 19]

CN(C)CCCSc1ccccc1NC(=O)/C=C\c1ccccc1
23.1%: max response [5, 19]
inactive: Potency [2] > 46 µM | Potency [3] > 46 µM | Potency [8] | Potency [16] | Potency [9] | activity change, negative = inhibition [5] 4.73% | Potency [10] | Potency [6] | Potency [7]
14.3%: max response [5, 18]
active: Potency [17] 0.316 µM

N[C@@H](C(=O)O)c1ccc(P(=O)(O)O)cc1
active: Potency [1] 20 µM
inactive: Potency [2] > 46 µM | Potency [3] > 46 µM | Potency [8] | Potency [4] | activity change, negative = inhibition [5] 2.44% | Potency [10] | Potency [6] | Potency [7]
3.42%: max response [5, 18]
7.2%: max response [5, 19]
